Hit rate of the full screen: of about 48,000 compounds, about 13,000 (27%) showed an effect of 50% or more. The list shows a part of the results.

In this assay the test system is Wolbachia pipientis. The assay is described as follows: Anti-Wolbachia Cell-Based Screen. More on the design: scale not given: in the data most compounds retested in dose-response had high values. As to conditions: 5 µM. It is filed as functional.
Turning to `CCn1cc(S(=O)(=O)NC2CCCC2)cn1`, the “Percent Effect” value stood at 8.847%.
For `CCNC(c1cccnc1)c1ccc(F)c(F)c1` (stereo not drawn) the value was -4.502%.
The same measure for `c1ccn2c(C3CCCN(c4ncnc5c4CCNC5)C3)nnc2c1` (stereo not drawn): -4.904%; for `CCc1nc2n(n1)CCCC2NC(=O)Nc1ccc(SC)c(F)c1` (stereo not drawn): -17.88%.
For `Cc1cn2c(CN(C)C(=O)c3ncoc3C)c(C)nc2s1` the value was -12.17%; for `N#Cc1cccc(N2CCCC3(CN(C(=O)c4ccc[nH]4)CCO3)C2)c1` (stereo not drawn), -1.292%.
On to `Cc1nn(C)c(N(C)C)c1CNCc1cccc(Cn2ccnc2)c1`, for which the “Percent Effect” value was found to be 81.6%.
For `Cc1cc(=O)c2ccccc2n1CC1CCCN(C)C1` (stereo not drawn) the value was -3.698%.
For `Cc1cc2ccncc2n1CC1(O)CCN(C(=O)c2ccncc2)CC1` the value was 105.6%; for `Cc1nn(CCO)cc1CN1CCC(N2CCC(O)CC2)CC1`, -2.078%; for `Cc1cc(=O)n(CCNS(=O)(=O)c2ccccc2)cn1`, 113.1%.
For `Cc1cc(C2CCCN2C(=O)CN(C)Cc2ccccc2)no1` (stereo not drawn) the value was -3.366%.
As to `Cc1cc(F)ccc1N1CCCC(NS(=O)(=O)CCCF)C1=O` (stereo not drawn), the “Percent Effect” value was -6.348%.
The same measure for `CCC1(CO)CCCN(C(=O)c2ccc(N3CCN(C)CC3)cc2)C1` (stereo not drawn): -10.61%.
For `CCCN(Cc1cnn(C)c1)S(=O)(=O)c1cccc(F)c1C#N` the value was 103.9%; for `O=C(O)C(F)(F)F.c1ccc(CN2Cc3nccn3CC(Cn3cccn3)C2)nc1` (stereo not drawn), 97.11%; for `Clc1cnccc1N1CCC(OC2CCOCC2)CC1`, -17.26%.
The same measure for `CC(=O)c1c(F)cccc1N1CCC(NS(=O)(=O)c2ccccc2)CC1`: -17.75%; for `O=C(CC1CC1)N[C@@H]1CN(c2ncccn2)C[C@@H]2CCCO[C@@H]21.O=C(O)C(F)(F)F`: -2.682%; for `O=C(c1ccccc1)N1CCCC(Nc2ccc(F)cc2)C1` (stereo not drawn): -11.95%.
Turning to `CC(C)COC(=O)N1[C@@H](c2ccco2)[C@@H](CO)C[C@]12CCCCNC2=O`, the “Percent Effect” value is listed as 102%.
For `O=C(CCC1CCCC1)NCc1nnc2ccccn12` the value was 1.32%; for `CC(c1ncc(C(C)(C)C)o1)N1CCN(Cc2ccc(Cl)s2)CC1` (stereo not drawn), -10.01%.
The same measure for `Cc1cnc(C)c(-c2cccc(-c3ccn(CCN4CCCC4)n3)c2)n1`: 7.439%; for `O=C(O)C(F)(F)F.O=C(c1ccc2ccc(N3CCN(CC4CC4)CC3)n2c1)N1CCCO1`: -6.167%; for `CC(C)[C@H]1COC(=O)N1CC(=O)N(C)CCCn1cccn1`: -1.545%.
The same measure for `O=C1O[C@@H]2CN(Cc3ccncc3)C[C@@H]2N1CCCN1CCOCC1`: -10.63%; for `CN(Cc1cccs1)C(=O)CNC1CCc2ncnn2C1` (stereo not drawn): -0.9071%.
`CS(=O)(=O)N1C[C@H](NC(=O)c2ccno2)[C@@H]2OCCC[C@@H]21`: the “Percent Effect” value is given as 97.34%.
For `O=C(NC1CC2(CCN(CCO)CC2)c2ccccc21)c1ccncc1.O=C(O)C(F)(F)F.O=C(O)C(F)(F)F` (stereo not drawn) the value was -8.101%; for `Cc1c(C(=O)N2CCN(C)[C@@H]3CS(=O)(=O)C[C@@H]32)[nH]c2ccc(F)cc12`, 22.59%; for `Cc1ccc(C(C)NC(=O)N2CCN(S(C)(=O)=O)CC2)o1` (stereo not drawn), 16.96%.
The same measure for `Cc1ccsc1CN1CC[C@H]2OCC[C@@]2(C(=O)N2CCCO2)C1.O=C(O)C(F)(F)F`: 103.7%; for `Cc1noc(C2CCCN2C(=O)C2CCC2)n1` (stereo not drawn): 124.3%.
With `Cc1noc(C)c1CC(=O)NCCN1CCN(S(C)(=O)=O)CC1`, the “Percent Effect” value is listed as -3.578%.
For `COc1ccc(CN2CCC3(CC2)NC(=O)CC3c2ccncc2)cc1.O=C(O)C(F)(F)F.O=C(O)C(F)(F)F` (stereo not drawn) the value was 4.952%.
The same measure for `Cc1ccc2ncnc(N3CCOCC3c3c(C)nn(C)c3C)c2c1` (stereo not drawn): -2.563%.
For `CN(CCN1CCCC1)c1nccc(N2CCN[C@H]3CS(=O)(=O)C[C@H]32)n1`, the “Percent Effect” value is on record as -5.82%.
The same measure for `COCCNC(=O)c1sc(Nc2ccc(Cl)cn2)nc1C`: 19.38%.
As for `CC1CN(C(=O)NCc2cccc(C#N)c2)CCN1CC(F)(F)F` (stereo not drawn), the “Percent Effect” value is given as -8.516%.
`NC(=O)c1ccc(OCCCN2C[C@H](C3CC3)[C@@H](N)C2)cc1`: the “Percent Effect” value was -11.21%.
For `CCc1ncc2c(n1)CN(C(C(N)=O)c1ccccc1)CC2` (stereo not drawn) the value was -0.2058%.
The same measure for `CS(=O)(=O)N1C[C@@H]2CC[C@H](C1)N(C(=O)Cn1ccc3ccccc31)C2`: -4.366%.
The same measure for `CN(CCc1ccncc1)c1cnn(C)c(=O)c1Br`: 103%.
For `Cc1cc(N[C@H]2CCCC[C@@H]2O)n2nccc2n1`, the “Percent Effect” value is -46.39%.
The same measure for `Cn1cnc(S(=O)(=O)NCC(C)(O)c2ccc3c(c2)OCO3)c1` (stereo not drawn): -0.9964%; for `CN1CC(=O)N(c2cccc(F)c2)CC12CCN(Cc1ccsc1)C2.O=C(O)C(F)(F)F.O=C(O)C(F)(F)F` (stereo not drawn): 7.196%; for `Cc1ccccc1N1CC(C)N(C(=O)CCn2cccn2)CC1=O` (stereo not drawn): 17.53%.
For the compound `COCCC(=O)N1CCCC2(CCC(=O)N(CCc3c[nH]cn3)C2)C1` (stereo not drawn), the “Percent Effect” value is 0.09306%.
For `O=c1cccnn1CC1CN(c2ncc(F)cn2)Cc2nccn2C1` (stereo not drawn) the value was 114.7%; for `COCCCNC(=O)c1cn(C(C)C)cc2c(=O)[nH]nc1-2`, 104.5%; for `CN1C(=O)CO[C@H](c2ccc(NC(=O)Cc3cccs3)cc2)[C@H]1CO`, -17.64%.
For `Cn1ccnc1CN1CCN(c2ccc(C#N)cc2F)CC1` the value was 2.933%; for `CC(C)(C)c1noc(CCC(=O)N(CC2CCOC2)C2CC2)n1` (stereo not drawn), 7.667%.
For `COC(=O)c1c(Cl)c(C)nc2onc(C)c12` the value was 101.9%; for `COc1cccc(COCC(=O)N2CCCC(n3ccnc3)C2)c1` (stereo not drawn), -0.4033%; for `COCCN(C)C[C@@H]1CN(C(=O)C(C)(C)c2ccccc2)C[C@@H]1CO`, 115.8%.
Consider `COCCN1CCOCC2(CCCN(Cc3cccc(F)c3)C2)C1.O=C(O)C(F)(F)F.O=C(O)C(F)(F)F` (stereo not drawn), for which the “Percent Effect” value turned out to be 114.4%.
For `O=C1N(CC2CC2)C2(CCSCC2)NC12CCCC2`, the “Percent Effect” value is given as -1.128%.
The same measure for `CC(=O)N1CC[C@H]2NC(=O)N(Cc3ccccc3)C(=O)[C@H]21`: 6.922%; for `CC1(C)OC(=O)N(CCOc2ccc(F)cc2)C1=O`: 112.1%; for `O=C(c1ccn(-c2cccc(F)c2)n1)N1CCN(CC2CC2)CC1`: 1.903%.
The same measure for `CC(=O)N1CCC(N[C@@H]2CO[C@H](CNC(=O)C3CCCC3)[C@H]2O)CC1`: -17.04%.

These data come from ChEMBL document CHEMBL3988442, “University of Dundee, Small-Polar-MMV Screening Library” (2021).
